Molecules are shown by their SMILES. Records with an inconclusive call do not appear. Unmarked numbers belong to inactive results. The source made the active and inactive calls. The call rests on the fitted dose curve; in most records, active means well fitted inhibition curve with a large enough effect; inconclusive means small, poorly fitted or top-dose-only effect; inactive means flat fitted curve, though single readings scatter.
On the % scale 0 is the no-effect control and ±100 the full control effect; potency means the concentration at half of the fitted maximal effect.

This test in a line: P-glycoprotein substrates identified in KB-8-5-11 adenocarcinoma cell line, qHTS therapeutic library screen (AID 1346987). Further: nearly all actives have a fitted effect of over 65% in size. The following applies: KB-8-5-11 (P-gp overexpressing) viability, CellTiter-Glo, 72 h; series mostly up to 44.5 µM; activity change, negative = cytotoxicity: at the top concentration. Summed up:
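KB-8-5-11, a colchicine-selected P-gp-overexpressing KB-3-1 subline, was grown without colchicine for the assay. Cells were seeded at 500 cells/well, dosed in concentration-response and incubated 72 h at 37 degree C, 5% CO2. Viability was read by CellTiter-Glo luminescence.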
With `O=C(Nc1ccc(N(Cc2ccsc2)C(=O)Cn2nnc3ccccc32)cc1)C1CC1`, the “activity change, negative = cytotoxicity” value is -25.3%.

On to `NS(=O)(=O)c1ccc(N2CCN(CC[C@@H]3OCCc4ccccc43)CC2)cc1`, for which the “activity change, negative = cytotoxicity” value was -11.5%.

For `O=P(O)(O)C(O)(Cc1cnc2ccccn12)P(=O)(O)O`, the “activity change, negative = cytotoxicity” value was -6.97%.

As for `CCN(CC)c1ccc(C(=C2C=CC(=[N+](CC)CC)C=C2)c2ccccc2)cc1`, the Potency was 4.61 µM (active).

In the case of `C[C@H](CN(C)C)Oc1nc(Nc2cc3cccc(Cl)c3cn2)cnc1C#N`, the Potency was 2.91 µM (active).

`C=C(C)C(=O)O[C@H]1C[C@@](C)(O)C2(O)CCC(C)(/C=C3/OC(=O)C(COC)=C31)O2` (some centres undefined): the Potency is 6.4 µM (active).

On to `COc1ccc(OC)c(-c2ccc(NC(=O)c3ccncc3F)cc2)c1`, for which the “activity change, negative = cytotoxicity” value is -9.21%.

With `CC(C)(O)C1CC(=O)C2(C)C(CCC3(C)C(c4ccoc4)OC(=O)C4OC432)C12CCC(=O)OC2` (centres undefined), the “outcome” value is “inactive [at 17.3 µM]”.

Take `C/C=C/C=C/C=C/C(=O)O[C@@H]1C=C(CO)C(O)(C(=O)OC)[C@@]2(C)CCCC(C)(C)C12` (some centres undefined): the “activity change, negative = cytotoxicity” value was 4.04% [at 17.3 µM].

In the case of `CN(C)CCN(Cc1ccccc1)C(=O)c1cc(-c2ccc(F)cc2)n2nc(C(C)(C)C)cc2n1`, the Potency is 20.6 µM (active).

As for `CCC1C(=O)N(C)c2cnc(Nc3ccc(C(=O)NC4CCN(C)CC4)cc3OC)nc2N1C1CCCC1` (centres undefined), the Potency is 0.231 µM (active).

As for `Cc1ccc(-c2cn3c4c(sc3n2)CCCC4)cc1`, the “activity change, negative = cytotoxicity” value is -19%.

Take `COc1cc(C[C@@H]2NCCc3cc(O)c(O)cc32)cc(OC)c1OC`: the “activity change, negative = cytotoxicity” value was -7.13%.

For the molecule `Nc1nc2c(ncn2C2OC3COP(=O)(O)OC3C2O)c(=O)[nH]1` (centres undefined), the “activity change, negative = cytotoxicity” value was -0.115%.

`CO[C@@H]1CC(OC2CCC3(C)C(CCC45CCC(C6=CC(=O)OC6)C(C)(CCC43)C5=O)C2)O[C@H](C)[C@@H]1O[C@@H]1O[C@H](CO[C@@H]2O[C@H](CO)[C@@H](O)[C@H](O)[C@H]2O)[C@@H](O)[C@H](O)[C@H]1O` (some centres undefined): the Potency was 4.37 µM (active).

For `Cc1c(O)cc2c(c1C)O[C@](C)(CCC[C@H](C)CCC[C@H](C)CCCC(C)C)CC2`, the “activity change, negative = cytotoxicity” value was 1.21%.

For the molecule `CC1(NC(=O)c2ccc(C#Cc3cccc(F)c3)cn2)COC1`, the “activity change, negative = cytotoxicity” value is -18.1%.

With `Cc1cccc(C)c1N(CCCc1cccnc1)C(=O)C(C)N` (centres undefined), the “activity change, negative = cytotoxicity” value is -29.3%.

In the case of `Cc1cccc(C#Cc2cc(F)cc(C#N)c2)n1`, the “activity change, negative = cytotoxicity” value is -11.7%.

Regarding `c1ccc(-c2ccc(CNc3nc(-c4ccccn4)nnc3-c3ccccc3)cc2)cc1`, the Potency is 4.61 µM (active).

Take `CCCCCCCCCCCCCCCCCC(=O)OCCO`: the “activity change, negative = cytotoxicity” value is -16.9%.

Take `CCNC(=O)Nc1ccc(-c2nc3c(c(N4CCOCC4C)n2)CCN(C2COC2)C3)cc1` (centres undefined): the Potency is 1.84 µM (active).

Take `C/C1=C/CCC2=CC(OC2=O)C(C)(C)/C=C/C1=O` (centres undefined): the Potency is 3.26 µM (active).

Regarding `Cc1ccc(C(=O)Nc2ccc(CN3CCN(C)CC3)c(C(F)(F)F)c2)cc1C#Cc1cnc2[nH]ncc2c1`, the Potency was 20.6 µM (active).

In the case of `CN(C)CC#CCCC(=O)C(O)(c1ccccc1)C1CCC1` (centres undefined), the “activity change, negative = cytotoxicity” value was -11.2%.

Turning to `COC(C)=O`, the “activity change, negative = cytotoxicity” value is -14%.

For `Cc1cc(Nc2ccccc2C(=O)O)ccc1Cl`, the “activity change, negative = cytotoxicity” value was 1.76%.

Regarding `NC(N)=NC(=O)c1cnn(-c2cccc3ncccc23)c1C1CC1`, the “activity change, negative = cytotoxicity” value was -0.957%.

Consider `O=C1Cc2c([nH]c3ccc(Br)cc23)-c2ncccc2N1`, for which the “activity change, negative = cytotoxicity” value was -6.51%.
